Laboratory results reported in the supplement of paper PMC13380429.

How the values were obtained:
[1] = system: Vero E6 infected with SARS-CoV-2; assay: morphology score (similarity to uninfected cells); higher = more like uninfected cells; conditions: 24 h
[2] = system: Vero E6 infected with SARS-CoV-2; assay: SARS-CoV-2 infection rate relative to infected DMSO; higher = more infection, active = 60 or less; conditions: 24 h

CC1(C)CC(=O)c2c(C(F)(F)F)nn(-c3ccc(C(N)=O)c(N[C@H]4CC[C@H](OC(=O)CN)CC4)c3)c2C1 (10 µM)
morphology score [1]: 0.127 | SARS-CoV-2 infection rate [2]: 108% (inactive)

CC(=O)c1c(C)c2cnc(Nc3ccc(N4CCNCC4)cn3)nc2n(C2CCCC2)c1=O [palbociclib] (10 µM)
morphology score [1]: 0.0925 | SARS-CoV-2 infection rate [2]: 108% (inactive)

C#C[C@]1(OC(C)=O)CC[C@H]2[C@@H]3CCC4=C[C@@H](OC(C)=O)CC[C@@H]4[C@H]3CC[C@@]21C [ethynodiol-diacetate] (10 µM)
morphology score [1]: -0.0396 | SARS-CoV-2 infection rate [2]: 113% (inactive)

COc1ccc(C(CN(C)C)C2(O)CCCCC2)cc1 (stereo not drawn) [venlafaxine] (10 µM)
morphology score [1]: 0.00722 | SARS-CoV-2 infection rate [2]: 110% (inactive)

CCCCc1ccc(C(N)=O)nc1 [bupicomide] (10 µM)
morphology score [1]: -0.191 | SARS-CoV-2 infection rate [2]: 102% (inactive)

C[C@H]1O[C@@H](O[C@H]2CC[C@@]3(C)[C@H](CC[C@@H]4[C@@H]3C[C@@H](O)[C@]3(C)[C@@H](C5=CC(=O)OC5)CC[C@]43O)C2)C[C@H](O)[C@@H]1O[C@H]1C[C@H](O)[C@H](O[C@H]2C[C@H](O)[C@H](O[C@@H]3O[C@H](CO)[C@@H](O)[C@H](O)[C@H]3O)[C@@H](C)O2)[C@@H](C)O1 [deslanoside] (0.833333 µM)
morphology score [1]: -0.123 | SARS-CoV-2 infection rate [2]: 114% (inactive)

N=C(N)NCCC[C@H](NC(=O)c1sccc1NS(=O)(=O)c1cccc2nsnc12)C(=O)O (10 µM)
morphology score [1]: 0.0108 | SARS-CoV-2 infection rate [2]: 108% (inactive)

CCN1CCN(C(=O)Cc2ccc(Nc3ncc(F)c(Nc4ccc(C(=O)Nc5ccccc5Cl)cc4)n3)cc2)CC1 [aurora-a-inhibitor-i] (10 µM)
morphology score [1]: -0.072 | SARS-CoV-2 infection rate [2]: 86% (inactive)

COc1ccc(C2CNC(=O)C2)cc1OC1CCCC1 (stereo not drawn) [rolipram] (10 µM)
morphology score [1]: 0.39 | SARS-CoV-2 infection rate [2]: 100% (inactive)

CC1(COc2ccc(CC3SC(=O)NC3=O)cc2)CCCCC1 (stereo not drawn) [ciglitazone] (10 µM)
morphology score [1]: 0.036 | SARS-CoV-2 infection rate [2]: 110% (inactive)

CNC(=O)c1ccc(C)c(-n2c(C)cc(OCc3ccc(F)cc3F)c(Br)c2=O)c1 (0.833333 µM)
morphology score [1]: -0.158 | SARS-CoV-2 infection rate [2]: 116% (inactive)

Cc1coc2c1C(=O)C(=O)c1c-2ccc2c(C)cccc12 [tanshinone-I] (10 µM)
morphology score [1]: -0.0142 | SARS-CoV-2 infection rate [2]: 106% (inactive)

CN(CC(=O)O)C(=N)N [creatine] (10 µM)
morphology score [1]: 0.0148 | SARS-CoV-2 infection rate [2]: 113% (inactive)

COC(=O)[C@@]12OC[C@]34[C@H]([C@@H](O)[C@@H]1O)[C@@]1(C)CC(=O)C(O)=C(C)[C@@H]1C[C@H]3OC(=O)[C@H](OC(=O)/C=C(\C)C(C)C)[C@@H]24 [bruceantin] (0.833333 µM)
morphology score [1]: -0.0265 | SARS-CoV-2 infection rate [2]: 109% (inactive)

O=C(c1ccccn1)c1cnn2c(-c3ccncc3)ccnc12 [ocinaplon] (10 µM)
morphology score [1]: -0.0527 | SARS-CoV-2 infection rate [2]: 117% (inactive)

CCCCN(Cc1ccc(C(=O)NO)cc1)C(=O)Nc1ccccc1 [nexturastat-A] (0.833333 µM)
morphology score [1]: 0.112 | SARS-CoV-2 infection rate [2]: 105% (inactive)

N=C(Nc1ccccc1)Nc1ccccc1 [diphenylguanidine] (10 µM)
morphology score [1]: 0.216 | SARS-CoV-2 infection rate [2]: 98% (inactive)

C[C@H]1COC2=C1C(=O)C(=O)c1c2ccc2c1CCCC2(C)C [cryptotanshinone] (10 µM)
morphology score [1]: 0.0318 | SARS-CoV-2 infection rate [2]: 100% (inactive)

C[C@]12CCC(=O)C[C@@H]1CC[C@@H]1[C@@H]2CC[C@]2(C)[C@@H](O)CC[C@@H]12 [Dihydrotestosterone] (10 µM)
morphology score [1]: -0.034 | SARS-CoV-2 infection rate [2]: 110% (inactive)

NC(=O)N1c2ccccc2C=Cc2ccccc21 [carbamazepine] (10 µM)
morphology score [1]: -0.0216 | SARS-CoV-2 infection rate [2]: 108% (inactive)

CCN1CCC(n2cc(CNc3cc(Cl)c4ncc(C#N)c(Nc5ccc(F)c(Cl)c5)c4c3)nn2)CC1 [cot-inhibitor-2] (10 µM)
morphology score [1]: 0.683 | SARS-CoV-2 infection rate [2]: 40.5% (active)

O=C1Cc2cc(CCN3CCN(c4nsc5ccccc45)CC3)c(Cl)cc2N1 [ziprasidone] (10 µM)
morphology score [1]: 0.328 | SARS-CoV-2 infection rate [2]: 100% (inactive)

N#Cc1c(N(CC(=O)O)CC(=O)O)sc(C(=O)O)c1CC(=O)O [Strontium Ranelate] (10 µM)
morphology score [1]: -0.000723 | SARS-CoV-2 infection rate [2]: 107% (inactive)

CCOC(=O)C1=C(C)NC(C)=C(C(=O)OC)C1c1cccc(Cl)c1Cl (stereo not drawn) [felodipine] (10 µM)
morphology score [1]: 0.224 | SARS-CoV-2 infection rate [2]: 112% (inactive)

O=C(Nc1ccccc1)c1cc([N+](=O)[O-])ccc1Cl (10 µM)
morphology score [1]: 0.103 | SARS-CoV-2 infection rate [2]: 94.5% (inactive)

Cc1nnsc1C(=O)Nc1ccc(-n2nc(C(F)(F)F)cc2C(F)(F)F)cc1 (10 µM)
morphology score [1]: -0.0783 | SARS-CoV-2 infection rate [2]: 106% (inactive)

CN(C)/C=N/c1c(I)cc(I)c(CCC(=O)O)c1I [iopodic-acid] (10 µM)
morphology score [1]: 0.0727 | SARS-CoV-2 infection rate [2]: 104% (inactive)

CN1CC(=O)NC1=N [creatinine] (10 µM)
morphology score [1]: 0.0578 | SARS-CoV-2 infection rate [2]: 99.5% (inactive)

O=C(O[C@H]1C[N+]2(CCCOc3ccccc3)CCC1CC2)C(O)(c1cccs1)c1cccs1 [aclidinium] (10 µM)
morphology score [1]: 0.136 | SARS-CoV-2 infection rate [2]: 100% (inactive)

CCS(=O)(=O)c1cccc(-c2cc(C(=O)NC3CCN(C)CC3)c(C)c3[nH]c4ncc(C)cc4c23)c1 (0.833333 µM)
morphology score [1]: 0.14 | SARS-CoV-2 infection rate [2]: 105% (inactive)

COc1cccc(/C=N/N=C/c2cccc(OC)c2)c1 (10 µM)
morphology score [1]: 0.132 | SARS-CoV-2 infection rate [2]: 92% (inactive)

O=C(Oc1ccc([N+](=O)[O-])cc1)N1CCC(C(O)(c2ccc3c(c2)OCO3)c2ccc3c(c2)OCO3)CC1 (10 µM)
morphology score [1]: 0.0091 | SARS-CoV-2 infection rate [2]: 103% (inactive)

CC1=C(/C=C/C(C)=C/C=C/C(C)=C/C=C/C=C(C)/C=C/C=C(C)/C=C/C2=C(C)C(=O)[C@@H](O)CC2(C)C)C(C)(C)C[C@H](O)C1=O [astaxanthin] (10 µM)
morphology score [1]: 0.0152 | SARS-CoV-2 infection rate [2]: 107% (inactive)

N#C/C(=C1/SCC(c2ccccc2Cl)S1)n1ccnc1 (stereo not drawn) [lanoconazole] (10 µM)
morphology score [1]: 0.0956 | SARS-CoV-2 infection rate [2]: 99.5% (inactive)
